# Assay outcomes: PubChem, National Center for Advancing Translational Sciences (NCATS)
# G9a inh = qHTS Assay for Inhibitors of Histone Lysine Methyltransferase G9a; Histone-lysine N-methyltransferase EHMT2 (Homo sapiens), Q96KQ7; G9a H3K9 monomethylation, AlphaScreen, 2 h; Potency, µM (titrated, usually from 102 µM), actives largely listed as inhibitors; 350,000 tested, 8.8% active; note: nearly all actives have a fitted effect of over 75% in size
#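 Compounds were preincubated with 20 nM G9a for 15 min, after which biotinylated H3K9 peptide (500 nM) and SAM (20 uM) started a 2 h room-temperature reaction. Monomethylated product was quantified by antibody-based AlphaScreen chemiluminescence.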
# BAZ2B block = qHTS Assay for Inhibitors of BAZ2B; Bromodomain adjacent to zinc finger domain protein 2B (Homo sapiens), Q9UIF8; AlphaScreen BAZ2B-H3K14Ac peptide displacement; Potency, µM (series often up to 114 µM), usual class: inhibitors; 360,000 tested, 4.4% active; note: nearly all actives have a fitted effect of over 60% in size
#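 AlphaScreen luminescence quantifies BAZ2B engagement of H3K14Ac peptide; the protein and biotinylated peptide are both at 50 nM final, buffer PBS pH 7.4 with 0.01% Tween-20, all steps at room temperature.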
# HP1b chromo inh = HTS for Inhibitors of HP1-beta Chromodomain Interactions with Methylated Histone Tails. 390,000 tested, 0.56% active. AID 540317, 2011. AlphaScreen HP1-beta / biotin-H3K9me3 peptide binding. Potency, µM (doses to about 114 µM), most hits filed as inhibitors. Chromobox protein homolog 1 (Homo sapiens), P83916; note: nearly all actives have a fitted effect of over 70% in size
#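 Compound inhibition of the preformed complex between 50 nM HP1-beta and 50 nM biotinylated H3K9me3 peptide was read by AlphaScreen. Buffer was PBS pH 7.4 with 0.01% Tween-20. Incubations ran 30 min at room temperature, with 10 ug/mL donor/acceptor beads.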
# Six1-Eya2 blk = qHTS Assay for Inhibitors of the Six1/Eya2 Interaction; AlphaScreen GST-Six1/His-Eya2 binding, biochemical; active compounds read low; activity change, % (concentration not given with the values); 360,000 tested, 0.56% active; in the data active = activity change below about -65%; inconclusive = mostly about -30% to -63%
#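 GST-Six1 + His-Eya2 (5X stock: 250/500 nM); Tris pH 8.0, 300 mM NaCl, 0.05% BSA, 0.02% Tween 20; GSH donor/Ni acceptor beads; 1 h 37 °C dark; AlphaScreen readout.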
# JMJD2A Tudor = qHTS Assay for Inhibitors of JMJD2A-Tudor Domain; Lysine-specific demethylase 4A (Homo sapiens), O75164; AlphaScreen JMJD2A-Tudor / H3K4me3 peptide binding; Potency, µM (highest dose often 114 µM), usual class: inhibitors; 390,000 tested, 4.4% active; AID 504339, 2011; note: nearly all actives have a fitted effect of over 50% in size
# CtBP-E1A blk = qHTS Assay for Inhibitors of the CtBP/E1A Interaction; CtBP / adenovirus E1A interaction (AlphaScreen); AlphaScreen GST-E1A/His-CtBP binding, 1536-well; active compounds read low; activity change, % (no concentration beside the values); 340,000 tested, 0.49% active; in the data active = activity change below about -65%; inconclusive = mostly about -30% to -63%
#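 GST-E1A and His-tagged CtBP (125 nM each as 5X stock) were preincubated with pin-transferred compound for 2 h at 37 °C in the dark, then glutathione donor and nickel acceptor beads were added for 1 h before AlphaScreen reading.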
# Hits are given with their value; - = inactive; ? = inconclusive; . = not tested or not shown; ! = a repeat was not active; [ ] = dose if it differs, or a comment. In the library only some 10% were active in any assay of this set; here they are far more common. Unless noted, calls come from the whole dose curve; as a rule, active = well fitted inhibition curve with a large enough effect; inconclusive = small, poorly fitted or top-dose-only effect; inactive = no such curve, though single readings can be large or run the other way.
SMILES,G9a inh,BAZ2B block,HP1b chromo inh,Six1-Eya2 blk,JMJD2A Tudor,CtBP-E1A blk
CN(CCOc1ccccc1)CC(O)COCc1ccccc1F (stereo not drawn),10µM,70.8µM,?,-,?,-
CC(=O)Nc1ccc2c(c1)C(=O)N(c1cccc(C)c1)C2=O,-,-,-,-,-,-
CCC(=O)OCc1cnc(C)c2oc(=O)c(C(=O)Nc3ccccc3C(F)(F)F)cc12,-[12.7 µM],-,-,.,-,.
COCCn1c(C)cc(C(=O)CSc2nnnn2C2CCCC2)c1C,?,-,-,-,-,-
COc1ccc(N(Cc2cccs2)C(=O)COc2cccc(C)c2C)cc1,-,-,-,.,-,.
CC(CC(=O)Nc1nnc(C(C)(C)C)s1)c1ccccc1 (stereo not drawn),25µM,-,-,-,-,.
Cc1ccc2nc3sc(C(=O)Nc4ccc(F)cc4)cc3cc2c1,-[12.7 µM],?,-,.,40µM,.
CCN(CC)CC(=O)c1ccc(-c2ccccc2)cc1,?,-,-,-,?,-
CCCN(CC(=O)Nc1ccc(F)c(F)c1F)C(=O)CCc1nc2ccccc2c(=O)[nH]1,-[12.7 µM],-,-,-,-,-
Cc1nc2ccccc2n1Cc1ccc(Br)cc1,.,.,-,-,-,-
Fc1ccccc1/C=C1\CCCC2=C1Nc1nnnn1C2c1ccccc1F (stereo not drawn),50.1µM,-,-,-,-,-
CC1CCCCC1NC(=O)CCCCCn1c(=S)[nH]c2ccsc2c1=O (stereo not drawn),28µM,-,-,-,-,.
COc1cc(Cl)c(C)cc1NC(=O)c1nn(-c2ccc(C)cc2)c(=O)n(C)c1=O,-,-,-,.,-,.
COc1ccc(C(=O)Nc2ccc3c(c2)OCCO3)cc1,-,-,-,-,-,-
Cc1nn(CCCC(=O)NCc2ccc(F)cc2)c(=O)c2c1sc1ccccc12,?,-,-,.,-,.
Cc1ccc(CNC(=O)c2nc(-c3ccc(Cl)cc3)n3c2CCCCC3)cc1,8.9µM,10µM,?,.,22µM,.
COc1ccc(C(=O)NNC(=O)CSc2nc(C(C)C)nc3ccccc23)cc1,-,-,-,-,-,-
Cc1cc(C(=O)COC(=O)c2ccc(CO)cc2)c(C)n1CC1COc2ccccc2O1 (stereo not drawn),4µM,?,-,-,-,.
COC(=O)c1n[nH]c2ccccc12,-,-,-,-,-,-
O=C(c1cc2c(s1)-c1ccccc1OC2)N1CCN(c2ccccc2)CC1,1.1µM!,-,-,-,-,-
Cc1ccc2nc(-c3ccccn3)c(NC3CCCC3)n2c1,-,-,?,?,45µM,-73
CC1CCN(C2=C(NS(=O)(=O)c3ccccc3)C(=O)c3ccccc3C2=O)CC1,3.98µM,6.31µM,14.1µM,-72.3,14.1µM,-84.7
OC1c2c(F)cccc2N=C2CCCCN21 (stereo not drawn),.,.,.,-,.,-
CC1CCCC(C)N1C(=O)Cn1cc(/C=C2/C(=O)Nc3ccccc32)c2ccccc21 (stereo not drawn),10µM,?,?,-,?,-
O=C(COc1ccc(Cl)cc1)Nc1ccc2c(c1)nc1n2CCOC1,-[0.0925 µM],-,-,-,-,-
SMILES,G9a inh,BAZ2B block,HP1b chromo inh,Six1-Eya2 blk,JMJD2A Tudor,CtBP-E1A blk
COc1ccc2[nH]cc(CCNC(=O)COc3cc(C)cc4oc(=O)cc(C)c34)c2c1,-[12.7 µM],-,-,-,-,?
Cc1ccc2nc3c(cc(C(=O)NCc4cccnc4)c(=N)n3C(C)C)c(=O)n2c1,40µM,-,.,.,.,.
COc1ccc(CCNC(=O)c2ccc(NC(=O)CC3SC(N4CCCCC4)=NC3=O)cc2)cc1 (stereo not drawn),.,.,-,-,-,.
COc1ccc(NC(=O)CSc2nnc3n2CCCCC3)cc1OC,.,.,.,-,.,-
Nc1ccccc1SCc1cn2ccccc2n1,50.1µM,-,-,-,-,-
COc1ccccc1/C=N/N1CCN(c2ccc(Cl)cc2)CC1,-[0.501 µM],50µM,-,-,40µM,.
Cn1c(N=Nc2ccc(N3CCOCC3)cc2)[n+](C)c2ccccc21,18µM,13µM,?,?,?,-
COCCCNC(=O)C(=O)NCCCOC(C)C,-,-,-,-,5.6µM,-
COc1ccc2nc(N3CCCCC3)c(/C=C3\SC(=S)NC3=O)cc2c1,11µM,25µM,?,-,28µM,-
C=C1CN(CC(=O)OC)S(=O)(=O)c2ccccc21,-,-,-,-,89.1µM!,-
c1ccc2c(Nc3nc4c(s3)CCCC4)cccc2c1,-[0.0925 µM],50.1µM,?,-,-,-
CC(=O)Nc1ccc(S(=O)(=O)N/N=C/c2ccc(C)o2)cc1,45µM,?,-,-,-,-
CCOC(=O)Cc1csc(NS(=O)(=O)c2ccccc2)n1,-,-,-,-,-,-
CN(C)c1cccc(C(=O)NCc2ccccc2Cl)c1,-,50.1µM,-,-,?,-
CCN1CCCC1CNCc1ccccc1OCc1ccc(F)cc1 (stereo not drawn),56.2µM,-,-,-,-,-
Cn1c(=Nc2ccc(N3CCOCC3)cc2)ccc2ccccc21,?,?,-,-,-,-
CCOC(=O)C1=C(C)N(CCCC(=O)O)C(=O)NC1c1ccccc1Cl (stereo not drawn),.,.,-,-,-,-
O=S(=O)(NCCN1CCOCC1)c1ccc(Cl)c(Cl)c1,?,-,-,-,-,.
COc1cc(CN2CCc3ccc(NC(=O)CCc4ccccc4OC)cc3C2)ccc1O,45µM,-,-,-,?,-
Cc1cc(C(=O)CSc2ncccn2)c(C)n1Cc1ccco1,45µM,-,-,-,-,-
COc1ccc(CN2CCN(C(=O)c3ccccc3C(=O)c3ccccc3)CC2)cc1OC,.,.,-,-,-,-
O=S(=O)(c1ccc2c(c1)CCN2)N1CCCCCC1,-,-,-,.,-,.
O=C(NC(=S)NCc1ccco1)c1ccccc1[N+](=O)[O-],.,.,-,-,-,-
CC12CCCC(C(C#N)C(N)=O)(C1)NC(=O)C2C#N (stereo not drawn),.,.,-,-,-,-
O=c1c(C(c2nnnn2C2CCCCC2)N2CCCCC2)coc2ccc(Cl)cc12 (stereo not drawn),?,-,-,-,-,-
O=[N+]([O-])c1ccc(Cl)c(/C=N/N2CCN(C3c4ccccc4-c4ccccc43)CC2)c1,-[0.501 µM],-,-,-,?,-
CCOc1ccc(C(=O)CSc2nc3cc(C(=O)NC4CCCC4)ccc3c(=O)n2CC2CCCO2)cc1 (stereo not drawn),-,-,-,.,-,.
COc1ccc(Cl)cc1NC(=O)C(C)N1CCN(C/C=C/c2ccccc2)CC1 (stereo not drawn),?,50µM,13µM,-,3.5µM,-
